Most compounds without a hit are left out; they make up all but 0.9% or so of the library.
SRC2 TRFRET art = flags TR-FRET format artefacts in PPARgamma SRC-2 recruitment agonist screen | TR-FRET artefact counter-screen; active compounds read high | TR-FRET ratio at 8 µM | actives 0.4% (n = 200,000); in the data active means TR-FRET ratio above about 2000
PPARg SRC-3 ag = promotes SRC-3 coactivator recruitment by human PPARgamma; P37231; biochemical PPARgamma/SRC-3 coactivator recruitment assay; activation, % at 8 µM; actives 0.26% (n = 200,000); AID 731; in the data active means activation above about 23%;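 further: 0% = DMSO and 100% = reference agonist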
SRC3 TRFRET art = counter-screen for PPARgamma SRC-3 recruitment agonists: TR-FRET artefact. PPARgamma/SRC-3 format; active compounds read high. TR-FRET ratio at 8 µM. actives 0.39% (n = 99,000). AID 1048; in the data active means TR-FRET ratio above about 2000
PPARg SRC2 recr = PPARgamma-driven SRC-2 recruitment agonism; P37231; PPARgamma LBD-SRC-2 recruitment, biochemical; activation, % at 8 µM; actives 0.34% (n = 200,000);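 further: 0% = vehicle and 100% = reference agonist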
PPARg SRC1 recr = promotes SRC-1 coactivator recruitment by human PPARgamma; P37231; PPARgamma-SRC-1 coactivator recruitment biochemical assay; activation, % at 8 µM; actives 0.41% (n = 200,000); AID 631; in the data active means activation above about 19%;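 further: 0% = DMSO and 100% = reference agonist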
SRC1 TRFRET art = flags TR-FRET format artefacts in PPARgamma SRC-1 recruitment agonist screen. actives 0.34% (n = 99,000). TR-FRET ratio at 8 µM. TR-FRET detection artefact counter-screen, emission ratio; active compounds read high; in the data active means TR-FRET ratio above about 2300
PPARg SRC2 conf = human PPARgamma SRC-2 recruitment agonism, confirmation. activation, % at 8 µM. AID 1297. actives 52% (n = 790). biochemical SRC-2 recruitment by PPARgamma. shares compounds with PPARg SRC-3 ag;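 further: 0% = vehicle alone and 100% = reference agonist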
PPARg SRC1 ag = confirmation of agonists of SRC-1 recruitment by human PPARgamma | PPARgamma–SRC-1 coactivator recruitment biochemical assay | actives 43% (n = 790) | shares compounds with PPARg SRC-3 ag | activation, % at 8 µM; in the data active means activation above about 20%;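 further: 0% = vehicle wells and 100% = reference agonist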
PPARg SRC3 ag = confirmation of agonists of SRC-3 recruitment by human PPARgamma; shares compounds with PPARg SRC-3 ag; activation, % at 8 µM; actives 29% (n = 790); AID 1301; biochemical PPARgamma-SRC-3 coactivator recruitment, agonist mode; in the data active means activation above about 24%;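 further: 0% = vehicle wells and 100% = reference agonist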
Target sequence (P37231 whole entry, looked up): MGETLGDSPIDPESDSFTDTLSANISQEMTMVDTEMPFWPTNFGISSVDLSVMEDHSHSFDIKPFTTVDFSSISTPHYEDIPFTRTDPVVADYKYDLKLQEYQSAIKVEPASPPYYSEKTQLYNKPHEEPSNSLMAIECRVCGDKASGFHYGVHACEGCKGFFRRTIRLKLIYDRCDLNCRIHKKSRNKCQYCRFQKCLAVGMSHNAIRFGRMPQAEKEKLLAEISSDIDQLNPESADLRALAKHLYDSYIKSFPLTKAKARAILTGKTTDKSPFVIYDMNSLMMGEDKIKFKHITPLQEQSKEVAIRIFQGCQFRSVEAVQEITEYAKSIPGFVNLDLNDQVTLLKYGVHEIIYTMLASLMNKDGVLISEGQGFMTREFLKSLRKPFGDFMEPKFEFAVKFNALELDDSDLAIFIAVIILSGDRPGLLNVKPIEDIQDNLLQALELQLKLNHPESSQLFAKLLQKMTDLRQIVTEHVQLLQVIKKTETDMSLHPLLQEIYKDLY
Target sequence (Q9Y6Q9 whole entry, looked up): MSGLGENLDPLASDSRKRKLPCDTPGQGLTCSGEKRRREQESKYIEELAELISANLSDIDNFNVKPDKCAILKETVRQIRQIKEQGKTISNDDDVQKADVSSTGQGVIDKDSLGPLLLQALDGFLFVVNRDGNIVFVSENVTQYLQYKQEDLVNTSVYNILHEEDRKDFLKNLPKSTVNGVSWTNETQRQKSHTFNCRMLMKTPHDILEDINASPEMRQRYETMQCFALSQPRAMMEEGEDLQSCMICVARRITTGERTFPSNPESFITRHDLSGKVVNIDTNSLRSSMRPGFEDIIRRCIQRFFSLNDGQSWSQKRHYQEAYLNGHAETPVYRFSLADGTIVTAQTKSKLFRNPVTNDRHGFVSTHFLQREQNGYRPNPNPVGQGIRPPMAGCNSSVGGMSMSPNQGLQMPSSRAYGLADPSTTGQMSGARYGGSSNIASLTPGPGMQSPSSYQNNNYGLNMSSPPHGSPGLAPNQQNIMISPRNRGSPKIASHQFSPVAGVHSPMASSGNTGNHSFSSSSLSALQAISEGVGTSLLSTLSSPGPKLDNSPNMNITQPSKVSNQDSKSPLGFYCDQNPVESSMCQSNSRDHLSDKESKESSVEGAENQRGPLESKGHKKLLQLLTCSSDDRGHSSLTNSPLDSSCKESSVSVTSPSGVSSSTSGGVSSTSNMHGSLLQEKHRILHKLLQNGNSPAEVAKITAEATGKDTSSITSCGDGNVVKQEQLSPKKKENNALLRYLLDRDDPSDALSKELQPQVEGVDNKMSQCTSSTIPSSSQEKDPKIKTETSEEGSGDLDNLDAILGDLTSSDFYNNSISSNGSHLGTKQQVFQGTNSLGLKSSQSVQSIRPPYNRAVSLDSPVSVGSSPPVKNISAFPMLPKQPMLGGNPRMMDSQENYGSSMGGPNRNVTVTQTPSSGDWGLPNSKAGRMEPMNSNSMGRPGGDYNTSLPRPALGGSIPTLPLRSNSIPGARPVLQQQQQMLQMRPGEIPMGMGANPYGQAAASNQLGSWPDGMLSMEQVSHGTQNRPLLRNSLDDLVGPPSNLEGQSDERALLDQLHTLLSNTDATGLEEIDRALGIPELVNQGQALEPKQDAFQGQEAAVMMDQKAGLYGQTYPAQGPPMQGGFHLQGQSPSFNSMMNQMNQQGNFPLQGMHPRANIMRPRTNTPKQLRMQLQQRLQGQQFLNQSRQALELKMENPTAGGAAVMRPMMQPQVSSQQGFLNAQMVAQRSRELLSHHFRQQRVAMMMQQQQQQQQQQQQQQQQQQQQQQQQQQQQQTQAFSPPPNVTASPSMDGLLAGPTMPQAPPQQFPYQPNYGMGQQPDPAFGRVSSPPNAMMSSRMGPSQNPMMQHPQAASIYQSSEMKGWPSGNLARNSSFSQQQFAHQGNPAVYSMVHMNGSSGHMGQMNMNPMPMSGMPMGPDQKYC
* hit, by the source's call; . = no result shown. Unless noted, no stated cut-off is given here; in the data, active means activation above about 22%; inactive means the rest.

SMILES	SRC2 TRFRET art	PPARg SRC-3 ag	SRC3 TRFRET art	PPARg SRC2 recr	PPARg SRC1 recr	SRC1 TRFRET art	PPARg SRC2 conf	PPARg SRC1 ag	PPARg SRC3 ag
O=C(O)c1cccc2nc3ccccc3nc12	1525	1	1766	19	9	1925	10	2	5
CCCCCn1c(=O)c(C(=O)NCc2ccco2)c(O)c2ccccc21	1588	2	1495	-4	-3	1807	.	.	.
CN(C)c1ccc(/C=C/c2cc[n+](C)c3ccccc23)cc1	2947*	61*	2979*	61*	83*	3265*	65*	49*	43*
Cn1c(=O)cc(SCC(=O)N2CCC3(CC2)OCCO3)c2ccc(Cl)cc21	2539*	79*	.	73*	50*	.	28*	19	20
C[C@@H]1C(=O)O[C@@H]2[C@H](O)C34[C@@H]5OC(=O)C3(O[C@H]3OC(=O)[C@H](O)C34[C@H](C(C)(C)C)[C@H]5O)[C@@]12O (stereo not given in full)	1338	2	1507	3	5	1828	.	.	.
CN1/C(=C\C=C\C2=[N+](C)c3ccc4ccccc4c3C2(C)C)C(C)(C)c2ccccc21	3050*	70*	.	84*	42*	.	49*	39*	37*
CCCCCCn1c(O)c(C=Nc2c(C)n(C)n(-c3ccccc3)c2=O)c(=O)[nH]c1=O	1830	-6	.	25*	5	.	.	.	.
COC(=O)c1ccccc1-n1c(C)nc2ccccc2c1=O	1341	-14	.	-4	-3	.	.	.	.
O=C(COc1ccccc1F)N1CCN(CCN2C(=O)c3cccc4cccc(c34)C2=O)CC1	1503	1	1581	1	6	2010	.	.	.
CCn1c(=O)cc(SCC(=O)N2CCC3(CC2)OCCO3)c2ccccc21	2944*	102*	.	61*	65*	.	37*	25*	26*
NC(=O)OCCSc1nnc(-c2cccc(C(N)=S)c2)o1	1589	1	.	1	8	.	.	.	.
CC(Cc1ccccc1)[n+]1cc(/N=C(\N)[O-])on1 (stereo not given)	1514	-3	.	8	3	.	.	.	.

High-throughput results deposited in PubChem by The Scripps Research Institute Molecular Screening Center.
